# According to PubChem BioAssay (Tox21):
# Values joined by “and” are separate entries in the source; they are usually repeats but may differ in a detail not shown here. Equal entries are not always repeated. Records with an inconclusive call do not appear. Entries that show only a call come without a potency. Active and inactive are the calls of the source. Calls follow the shape of the dose curve; as a rule, active = well fitted cell-killing curve with a large enough effect in the repeat runs; inconclusive = weak or mixed curves, or effect the other way; inactive = flat fitted curve, though single readings scatter.
# Assay: qHTS assay to identify small molecule antagonists of the androgen receptor (AR) signaling pathway using the MDA cell line - cell viability counter screen (AID 743041; also: nearly all actives have a fitted effect of over 45% in size)
# Settings: MDA-kb2 viability, CellTiter-Fluor, 16 h, cells co-treated with R1881 androgen agonist; series mostly up to 70.3 µM
# Text: National Center for Advancing Translational Sciences [NCATS]
# NIH Chemical Genomics Center [NCGC]
# U.S. Environmental Protection Agency [EPA]
# National Institutes of Environmental Health Sciences [NIEHS]
# National Toxicology Program [NTP]
# U.S. Food and Drug Administration [FDA]
# Androgen receptor (AR), a nuclear hormone receptor, plays a critical role in AR-dependent prostate cancer and other androgen related diseases. Endocrine disrupting chemicals (EDCs) and their interactions with steroid hormone receptors like AR may cause disruption of normal endocrine function as well as interfere with metabolic homeostasis, reproduction, developmental and behavioral functions. To identify the compounds that inhibit AR signaling, MDA-kb2 AR-luc cell line (from ATCC, deposited by Wilson et al.) was used to screen the Tox21 10K compound library. MDA-kb2 AR-luc cell line is human breast carcinoma cell line that was stably transfected with a luciferase reporter gene under control of the MMTV promoter containing response elements for both androgen receptor (AR) and glucocorticoid receptor (GR). The cytotoxicity of the Tox21 compound library against the MDA-kb2 AR-luc cell line was tested in parallel by measuring the cell viability using CellTiter-Fluor assay (Promega, Madison, WI) in the same wells.
# Tox21 Assay Protocol Summary:
# MDA-kb2 AR-luc cells were dispensed at 3,000 cells/4 uL/well of culture medium into white wall/solid-bottom 1536-well plates using a Multidrop Combi (ThermoFisher Scientific, Waltham, MA) dispenser. After the assay plates were incubated at a 37C and 0% CO2 for 5 hr, 23 nL of compounds dissolved in DMSO, positive controls or DMSO only was transferred to the assay plate by a Pintool station (Kalypsys, San Diego, CA), followed by addition of 1 uL of agonist (R1881) in culture medium using a Bioraptr Flying Reagent Dispenser (FRD) workstation (Beckman Coulter, Indianapolis, IN, USA). The plates were incubated at a 37C and 0% CO2 for 16 h. After 15.5 h incubation, 1uL of CellTiter-Fluor reagent (Promega) was added using a Bioraptr FRD to each plate for measuring cytotoxicity. The fluorescence intensity was quantified on a ViewLux plate reader (PerkinElmer, Shelton, CT) following 30 min incubation at 37C and 0% CO2.
# Potency is read from the fitted curve at half-maximal effect.
row,Compound,Potency
1,CC1(C)C(C(=O)OC(C#N)c2cccc(Oc3ccccc3)c2)C1(C)C (stereo not given),inactive
2,CCC[CH2][Sn]([Cl])([CH2]CCC)[CH2]CCC,1.22 µM (active) and 2.17 µM (active)
3,ClCC(Cl)CCl,inactive
4,[CH3][Sn]([Cl])([Cl])[Cl],inactive
5,C=CC(Cl)CCl (stereo not given),inactive
6,Cl,inactive
7,Cc1cc(Cl)ccc1N=CN(C)C,inactive
8,[Cl-].[Cl-].[Cl-].[Fe+3],inactive
9,CC1=C(C(=O)Nc2ccccc2)SCCO1,inactive
10,O=[N+]([O-])/N=C1\NCCN1Cc1ccc(Cl)nc1,inactive
11,CCCCCCCCCC(CC)c1ccc(S(=O)(=O)O)cc1 (stereo not given),inactive
12,CCCCCCCC[N+](C)(CCCCCCCC)CCCCCCCC,17.2 µM (active) and 2.73 µM (active) and 15.4 µM (active)
13,CCOP(=S)(OCC)OP(=S)(OCC)OCC,inactive
14,CCC[CH2][Sn]([Cl])([Cl])[CH2]CCC,1.96 µM (active) and 2.73 µM (active)
15,Nc1ccc2ccccc2c1,inactive
16,CCOS(=O)(=O)OCC,inactive
17,O=[N+]([O-])c1ccc(Cl)c([N+](=O)[O-])c1,15.6 µM (active) and 13.7 µM (active)
18,COP(=S)(OC)Oc1ccc(Sc2ccc(OP(=S)(OC)OC)cc2)cc1,inactive
19,COc1ccc(C=O)cc1OC,inactive
20,CSc1nc(NC(C)C)nc(NC(C)C)n1,inactive

row,Compound,Potency
1,CCOP(=O)(OCC)OCC,inactive
2,N#Cc1cccnc1,inactive
3,CC(C)=CC1C(C(=O)OCc2cccc(Oc3ccccc3)c2)C1(C)C (stereo not given),inactive
4,CN(C)c1nc(=O)n(C2CCCCC2)c(=O)n1C,inactive
5,O=C1CCCO1,inactive
6,CC[n+]1c(-c2ccccc2)c2cc(N)ccc2c2ccc(N)cc21,13.3 µM (active) and 26.6 µM (active) and 30.5 µM (active)
7,CC(C)Nc1ccc(Nc2ccccc2)cc1,68.3 µM (active) and 61.1 µM (active)
8,O=[N+]([O-])c1ccc(Nc2ccccc2)cc1,61.6 µM (active) and 61.1 µM (active)
9,CCCCC(C#N)(Cn1cncn1)c1ccc(Cl)cc1 (stereo not given),inactive
10,CCCCCCCCCc1ccc(O)cc1,inactive
11,CC1CC(=O)O1 (stereo not given),inactive
12,N#CCCCCC#N,inactive
13,Clc1ccccc1-c1nnc(-c2ccccc2Cl)nn1,inactive
14,CNC(=O)CSP(=S)(OC)OC,inactive
15,CC(C)COC(=O)c1ccccc1C(=O)OCC(C)C,inactive
16,ClC(Cl)(Cl)c1ccccc1,inactive
17,O=NN(c1ccccc1)c1ccccc1,inactive
18,OCCOCCO,inactive
19,Clc1ccc(C(Cl)(Cl)Cl)cc1,inactive
20,CCCCOCC1CO1 (stereo not given),inactive
